Data on seven molecules can be found in publication PMC5540273 (PLoS ONE, 2017).

In test [1] the test system is TTK.
Test [2] concerns TYK2(JH1domain-catalytic).
In test [3] the test system is TYK2(JH2domain-pseudokinase).
The test system of test [4] is T1, VEGFR2.
T1 construct: gene KDR

Test [5] deals with VRK2.
Test [6] deals with WNK4.
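Further: kd values determined as follow-up on hits from a single-replicate KINOMEscan panel screen.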

Usually Kd stands for the equilibrium constant for the complex coming apart. Read a high Kd as lower affinity. In test [1], `O=C1NC(=O)C(c2ccc(Cl)cc2)=C1Nc1ccc(O)cc1` [SB-340867] yielded a Kd of 5.5 µM. Molecule `CC(=O)c1c(C)c2cnc(Nc3ccc(N4CCNCC4)cn3)nc2n(C2CCCC2)c1=O` had a Kd in test [1] of 0.0092 µM. Turning to `Cn1cncc1-c1cc2c(Nc3ccc(OCc4ccccc4)cc3)ncnc2cn1` [GW281179], in test [2], the Kd was greater than 10 µM.

`CN1c2ccc(-c3ccc(C(N)=O)cc3)cc2-c2[nH]ncc2S1(=O)=O`: binding in test [3] was characterised by a dissociation constant (Kd) of 0.93 µM. As to `Cn1cnc2c(N)ncnc21` [SKF-97623], the Kd in test [4] and in test [5] was greater than 10 µM each time. The molecule `O=C1NC(=O)C(c2ccc(Cl)cc2)=C1Nc1cccc(Cl)c1` [SB-317651] registered a Kd in test [5] greater than 10 µM.

Take `CNc1cc(-c2ccc3c(N)n[nH]c3c2)nc(N)n1` [GSK2224810]: the Kd in test [6] was greater than 10 µM.
